# Compound activity deposited in PubChem BioAssay by Broad Institute.
# These entries were drawn from the full list.
# aSyn 5UTR act = Activators via SNCA 5'UTR binding, MLPCN; alpha-synuclein 5'UTR reporter, activators screen; activity score, % (tested at 7.5 µM), hits read low; 300,000 compounds, 7.1% hits; AID 1814; in the data active = activity score below about -60%
# Starred values were filed as active, the others as inactive.
SMILES,aSyn 5UTR act
O=C(COc1ccccc1O)Nc1ccccc1Cl,-98.8*
Cc1ccc(/C=N\NC(=O)c2ccc3c(c2)OCO3)o1,-80.6*
O=C(N/N=C\c1ccc(Cl)s1)c1cccs1,-67.2*
CCCCCn1cnc2sc(CC)cc2c1=O,-168.8*
Cc1n[nH]c(=S)n1/N=C/c1ccc(OCc2ccc(Cl)cc2Cl)cc1,-81.6*
Cn1c(NCc2cccs2)nc2ccccc21,-63.5*
O=C(COc1ccc2ccc(=O)oc2c1)Nc1nccs1,-84.7*
Nc1nnc(/C=C/c2cccc([N+](=O)[O-])c2)s1,-63.5*
CCN1CCN(C(=O)c2cc3c(-c4ccc(Cl)cc4)nn(C)c3s2)CC1,-68.0*
Clc1ccc(OCc2nc(-c3ccncc3)no2)c(Br)c1,-118.8*
COC(=O)c1ccc2nc(NC(=O)CSCC(=O)OCC(=O)c3ccccc3)sc2c1,-72.6*
Clc1ccc(CONc2ncnc3nonc23)c(Cl)c1,-124.1*
O=C(O)c1cccc(N/N=C/c2cn(-c3ccccc3)nc2-c2cccs2)c1,-68.5*
O=C(c1cccs1)N1CCC(c2ccccc2)C1 (centres undefined),-139.8*
CCOc1cccc2cc(C(=O)NCCC3=CCCCC3)c(=O)oc12,-95.0*
COc1ccc2c(c1)CC/C(=C\Nc1ccc3c(c1)OCO3)C2=O,-196.7*
O=C(NC(=S)NCCC1=CCCCC1)c1ccc(Br)o1,-114.6*
N#CC(c1ccc(Cl)cc1)c1ccc2c(C(F)(F)F)cc(C(F)(F)F)nc2n1 (centres undefined),111.6
O=C(NC1CCCCC1)c1ccc(-c2cccc([N+](=O)[O-])c2)o1,-126.9*
CCN(CC)c1ccc(/C=N/NC(=O)c2cccc(S(=O)(=O)N3CCOCC3)c2)c(O)c1,128.8
Cc1cc(-c2n[nH]c(=S)o2)c(C)n1-c1ccccc1,-144.3*
N=c1oc2ccccc2cc1-c1nc(-c2ccccc2)cs1,-63.7*
CCC(=O)Nc1cccc(-c2nc3ccc(C)cc3o2)c1,-74.8*
NS(=O)(=O)c1ccc(N/N=C/c2cn(-c3ccccc3)nc2-c2cccs2)cc1,-91.5*
CS(=O)(=O)c1nc2c(cc1C#N)CCCC2,-85.3*
SMILES,aSyn 5UTR act
COc1ccc(NC(=O)c2csc3c2CCCC3)cc1,-193.4*
O=C1c2ccccc2NC(c2ccccc2Cl)N1N=C1CCCCCC1 (centres undefined),-178.7*
O=C(NCCc1ccccn1)c1ccc2nc(Cc3ccccc3F)oc2c1,-111.4*
Cc1c(/C=C/C(=O)c2ccc(O)cc2)cnn1C,-145.7*
Oc1ccccc1/C=N/Nc1ccccc1,-133.2*
O=C(Nc1ccc(Cl)cc1)c1ccco1,-130.9*
Cc1ccc(OCC(=O)Nc2ccc(F)cc2)cc1C,-74.1*
O=C(CSc1nnc(-c2cccnc2)o1)Nc1cccc(Cl)c1,-119.3*
COc1ccc(NC(=O)c2cccs2)c([N+](=O)[O-])c1,-160.6*
CCOc1ccc(-c2nc(-c3ccccc3)no2)cc1OCC,-137.1*
C=CCNC(=S)Nc1ccc(N(C)C)cc1,-70.1*
Cc1cc(NC(=O)/C=C/c2ccc(Br)cc2)no1,-74.0*
Clc1ccc(Cl)c2sc(N3CCOCC3)nc12,-66.1*
Cc1ccc(/C=N/Nc2ncnc3nc[nH]c23)cc1,-63.3*
CC(C)c1ccc(-c2cc(C(=O)NN3CCN(C)CC3)c3ccccc3n2)cc1,-116.8*
Cc1ccc(-c2ccc(S(=O)(=O)N3CC(C)OC(C)C3)cc2)cc1 (centres undefined),-78.3*
Clc1ccc2nnnc(-c3ccccc3)c2c1,-374.6*
CN(C)c1ccc(NC(=S)c2ccccn2)cc1,97.1
Cn1c(=O)n(CCOc2ccccc2Cl)c2ccccc21,-98.7*
O=C(Nc1ccccc1)C1=C[C@H](c2ccc3c(c2)OCO3)C[C@H](OCCCCO)O1,-89.0*
Cc1cc2nc(-c3ccc(NC(=O)C(C)C)cc3)oc2cc1C,-195.5*
O=C(CCN1C(=O)/C(=C/c2ccccc2F)SC1=S)NC1C=CS(=O)(=O)C1 (centres undefined),-62.2*
CC(C)N1CCc2c(sc(NC(=S)NC(=O)c3ccccc3)c2C#N)C1,-142.7*
O=C(Nc1ccc2oc(-c3ccncc3)nc2c1)c1ccc([N+](=O)[O-])o1,-118.3*
Cc1cccc(Cn2c(O)c(N=NC(=S)Nc3ccccc3F)c3ccccc32)c1,61.0
SMILES,aSyn 5UTR act
CCOC(=O)C/C(C)=N/NC(=O)c1cccs1,-131.3*
COc1cccc(C(=O)Cn2c(=N)n(C)c3ccccc32)c1,86.4
O=C(O)c1ccc(N/N=C2/CCCc3ccccc32)cc1,-81.6*
COC(=O)c1ccccc1NC(=O)NCCc1ccccc1OC,-133.7*
COc1ccc2nc3sc(C(=O)NCCCN4CCc5ccccc5C4)cc3cc2c1,-83.7*
COc1ccc2nc3oc(C(=O)N4CCCCC4)cc3cc2c1,-191.6*
CCOC(=O)c1c2c(n(C)c1COC)C(=O)C(=O)c1ccc(Br)cc1-2,92.1
CC1=CN2C(=N)/C(=C/c3ccco3)C(=O)N=C2S1,-219.1*
O=C(Nc1nccs1)c1cn2ccccc2n1,64.7
Oc1nc(Nc2ccccc2)sc1/C=C1\C=Nc2ccccc21,-111.9*
CCCCN(C)C(=O)c1cc2cc3ccc(OC)cc3nc2o1,-114.1*
Fc1ccc(/C=N/NC2=Nc3cccc4cccc2c34)cc1,-294.1*
CCC(C)(C)c1nnc(NC(=O)c2cccc([N+](=O)[O-])c2)s1,-146.7*
COc1cccc2c1OC1(C)CC2NC(=O)N1c1cccc(C(=O)Nc2ccc3c(c2)OCCO3)c1 (centres undefined),-67.1*
CC1=NN(c2nc(-c3ccc(C)cc3)cs2)C(=O)C1N=Nc1ccccc1O (centres undefined),63.3
O=C(Nc1cccc(Cl)c1)c1ccc(OC(=S)N2CCOCC2)cc1,-182.4*
O=C(N/N=C/c1ccc(Cl)cc1)c1ccc2c(c1)OCO2,-396.3*
Cc1ccccc1C(=O)N1CCN(c2ccc(NC(=O)c3ccc([N+](=O)[O-])o3)cc2)CC1,-167.8*
N#CC1=C(N)NC(SCc2ccc(F)cc2)=C(C#N)C12CCCCC2,-83.2*
CN1CCN(/N=C/c2ccc(Cl)c(Cl)c2)CC1,-144.7*
COc1ccc(NC(=O)CN2CCC(C)CC2)c([N+](=O)[O-])c1,-68.5*
COc1ccccc1-c1nnc(SCC(=O)OC(C)C)o1,-82.7*
CCCC(NC(=O)CCl)c1ccccc1 (centres undefined),-71.8*
O=C(NC(c1cccnc1)C(F)(F)F)c1cc(COc2ccc3c(c2)CCCC3)on1 (centres undefined),-104.1*
O=C(NNC(=S)Nc1ccc(Br)cc1)c1ccccc1,-107.3*
SMILES,aSyn 5UTR act
CN(C)C=Nc1ccc2nc3c(cc2c1)[nH]c1ccccc13,-232.7*
COc1cccc(/C=N/NC(=O)c2cc3c(OC)cccc3[nH]2)c1O,85.5
O=C(Nc1ccc2nn(-c3ccccc3)nc2c1)c1cccs1,-177.9*
CC(=O)Nc1ccc2nc(NC(=O)COc3ccccc3Cl)sc2c1,-69.4*
O=C(NC(=S)Nc1ccc(N2CCCCC2)c(Cl)c1)c1cccs1,-109.8*
COc1ccccc1NS(=O)(=O)c1cccc(-n2c(O)c(C=Nc3ccccc3C(=O)O)c3ccccc3c2=O)c1,-66.4*
C/C(=N\Nc1ccc(C(=O)O)cc1)c1nc2ccccc2n1C,-148.1*
COc1ccc2c(Cl)c(C(=O)NC3CCS(=O)(=O)C3)sc2c1 (centres undefined),-79.9*
COCCNC(=O)c1cc(-c2cccc(OC)c2)on1,-85.1*
CC(C)(C)N=C1NN=C(c2cc3ccccc3o2)CS1,-74.3*
CCOC(=O)c1c(NC2OC(=O)c3c2ccc(OC)c3OC)sc(C(=O)OC(C)(C)C)c1C (centres undefined),-79.5*
Clc1ccc(Cn2nc(-c3ccccc3)nc2-c2ccccc2)cc1,-114.2*
O=C(CSc1nc2ccsc2c(=O)n1NC(=O)c1ccccc1)Nc1nccs1,-81.8*
Cc1[nH]n(-c2ccccc2)c(=O)c1N=Nc1cccc([N+](=O)[O-])c1,-70.8*
